The nature of assay [1]: NCI Yeast Anticancer Drug Screen. Data for the rad50 strain (AID 155).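 Further: 0% = growth of vehicle-only cultures of the same strain.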 The settings on record: S. cerevisiae rad50 strain growth inhibition, hits give high values. The gist of the method: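 Compounds were tested on a yeast strain with an engineered DNA damage repair alteration; the reported value is growth inhibition normalised to vehicle treatment.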
Assay [2] in a line: NCI Yeast Anticancer Drug Screen. Data for the mec2-1 strain (AID 157). The conditions noted are these: S. cerevisiae mec2-1 strain, hits give high values. The gist of the method:
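Mutant yeast (mec2-1) grown with compound; growth inhibition relative to vehicle control reported.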

Assay [3] in a line: NCI Yeast Anticancer Drug Screen. Data for the sgs1 mgt1 strain (AID 161).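 Further: 0% = growth of cultures given vehicle only.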 The settings on record: S. cerevisiae sgs1 mgt1 strain, hits give high values. The gist of the method: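 This yeast growth screen uses a strain with defined DNA-repair lesions; compound-treated growth is compared with vehicle-treated growth.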
Assay [4] can be described thus: NCI Yeast Anticancer Drug Screen. Data for the cln2 rad14 strain (AID 165).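 Further: 0% = growth equal to vehicle treated cultures.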 The conditions noted are these: S. cerevisiae cln2 rad14 strain, hits give high values. The gist of the method:
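Readout is yeast growth inhibition versus vehicle-treated controls, using a strain with cln2 and rad14 alterations exposed to compound.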

Assay [5] is described as follows: NCI Yeast Anticancer Drug Screen. Data for the bub3 strain (AID 167). The settings on record: S. cerevisiae bub3 mutant strain, hits give high values. The procedure, abridged:
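Growth of a checkpoint-deficient yeast mutant is measured after compound exposure. Values represent inhibition relative to vehicle.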

Assay [6] in a line: NCI Yeast Anticancer Drug Screen. Data for the mlh1 rad18 strain (AID 175). The conditions noted are these: S. cerevisiae mlh1 rad18 strain growth inhibition, hits give high values. The procedure, abridged:
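Genetically defined yeast (DNA repair-deficient) exposed to compounds; growth inhibition determined relative to vehicle.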

Where [7] appears, read: at 5.0 µM (retest, dose inferred, filed as 0.5).
[8] abbreviates: at 50.0 µM (retest, dose inferred, filed as 5.0).

Compounds without any hit were thinned out: in the full panel of roughly 79,000, 15% have a hit. A number with no mark means an inactive call. Calls of active or inactive are those of the source. No stated cut-off is given here; in the data, active means growth inhibition above about 70%; inactive means the rest.

`COC(=O)N(C[C@@H]1C=CCCC1)c1ccccc1I`: the growth inhibition in assay [1] (setting [7]) was 29%; in assay [1] (setting [8]), 66%; in assay [1] (at 50.0 µM), 88.3% (active); in assay [2] (setting [7]), 29%; in assay [2] (setting [8]) it was 61%; in assay [2] (at 50.0 µM) it was 91.2% (active). The growth inhibition in assay [3] (setting [7]) is 26%; in assay [3] (setting [8]), 63%; in assay [3] (at 50.0 µM), 89.6% (active); in assay [4] (setting [7]) it was 29%; in assay [4] (setting [8]), 34%; in assay [4] (at 50.0 µM) it was 87.5% (active). The growth inhibition was 47% in assay [5] (setting [7]); 74% (active) in assay [5] (setting [8]); 91% (active) in assay [5] (at 50.0 µM); 41% in assay [6] (setting [7]); 70% (active) in assay [6] (setting [8]); 89.9% (active) in assay [6] (at 50.0 µM).
For the compound `Cc1cc(Cl)ccc1N1C(=O)C(=O)C(c2nc3ccccc3o2)C(=O)C1=O`, the growth inhibition in assay [1] (setting [7]) was 31%; in assay [1] (setting [8]), 98% (active); in assay [1] (at 50.0 µM), 86.3% (active); in assay [2] (setting [7]) it was 21%; in assay [2] (setting [8]), 99% (active); in assay [2] (at 50.0 µM) it was 64.7%. In addition, the growth inhibition was 38% in assay [3] (setting [7]); 98% (active) in assay [3] (setting [8]); 88.8% (active) in assay [3] (at 50.0 µM); 31% in assay [4] (setting [7]); 98% (active) in assay [4] (setting [8]); 79.9% (active) in assay [4] (at 50.0 µM). Moreover, the growth inhibition in assay [5] (setting [7]) was 22%; in assay [5] (setting [8]), 96% (active); in assay [5] (at 50.0 µM), 49.1%; in assay [6] (setting [7]), 25%; in assay [6] (setting [8]) it was 96% (active); in assay [6] (at 50.0 µM), 87.8% (active).
`CC(=O)c1c2c(cc3c1CC1(Cc4ccccc4C1=O)C3)CCC2` (stereo not given): the growth inhibition in assay [1] (setting [7]) is -4%; in assay [1] (setting [8]) it was 79% (active); in assay [1] (at 50.0 µM), 36.7%; in assay [2] (setting [7]) it was -27%; in assay [2] (setting [8]) it was 88% (active); in assay [2] (at 50.0 µM) it was 42.8%. The growth inhibition in assay [3] (setting [7]) is -36%; in assay [3] (setting [8]), 87% (active); in assay [3] (at 50.0 µM), 60%; in assay [4] (setting [7]), 27%; in assay [4] (setting [8]), 29%; in assay [4] (at 50.0 µM), 46.4%. The growth inhibition in assay [5] (setting [7]) was -4%; in assay [5] (setting [8]), 89% (active); in assay [5] (at 50.0 µM), 63.8%; in assay [6] (setting [7]), -11%; in assay [6] (setting [8]), 73% (active); in assay [6] (at 50.0 µM), 61.5%.
Turning to `CCC[CH2][Sn]1([CH2]CCC)[O]CC([CH2][Sn]([c]2ccccc2)([c]2ccccc2)[c]2ccccc2)[O]1` (stereo not given), the growth inhibition in assay [1] (setting [7]) was 100% (active); in assay [1] (setting [8]), 100% (active); in assay [1] (at 50.0 µM) it was 90.3% (active); in assay [2] (setting [7]), 97% (active); in assay [2] (setting [8]), 97% (active); in assay [2] (at 50.0 µM), 91.7% (active). The growth inhibition was 99% (active) in assay [3] (setting [7]); 99% (active) in assay [3] (setting [8]); 90.8% (active) in assay [3] (at 50.0 µM); 99% (active) in assay [4] (setting [7]); 99% (active) in assay [4] (setting [8]); 91.7% (active) in assay [4] (at 50.0 µM). The growth inhibition in assay [5] (setting [7]) is 97% (active); in assay [5] (setting [8]), 97% (active); in assay [5] (at 50.0 µM) it was 91.3% (active); in assay [6] (setting [7]), 98% (active); in assay [6] (setting [8]) it was 98% (active); in assay [6] (at 50.0 µM), 89% (active).
On to `CC(C)NC(=O)OCCN=C1c2ccccc2CCc2ccccc21`, for which the growth inhibition in assay [1] (setting [7]) is -17%; in assay [1] (setting [8]), 95% (active); in assay [1] (at 50.0 µM), 76.4% (active); in assay [2] (setting [7]), -32%; in assay [2] (setting [8]), 96% (active); in assay [2] (at 50.0 µM), 78.8% (active). The growth inhibition in assay [3] (setting [7]) is -46%; in assay [3] (setting [8]), 89% (active); in assay [3] (at 50.0 µM), 77.5% (active); in assay [4] (setting [7]), -26%; in assay [4] (setting [8]), 60%; in assay [4] (at 50.0 µM) it was 61.5%. In addition, the growth inhibition was -62% in assay [5] (setting [7]); 97% (active) in assay [5] (setting [8]); 81.5% (active) in assay [5] (at 50.0 µM); -11% in assay [6] (setting [7]); 95% (active) in assay [6] (setting [8]); 68.8% in assay [6] (at 50.0 µM).
In the case of `CCCCCCCCCCCC(N)c1ccccc1` (stereo not given), the growth inhibition in assay [1] (setting [7]) is 99% (active); in assay [1] (setting [8]), 99% (active); in assay [1] (at 50.0 µM), 99.5% (active); in assay [2] (setting [7]), 99% (active); in assay [2] (setting [8]) it was 99% (active); in assay [2] (at 50.0 µM), 99.5% (active). In addition, the growth inhibition in assay [3] (setting [7]) is 99% (active); in assay [3] (setting [8]), 99% (active); in assay [3] (at 50.0 µM) it was 99.2% (active); in assay [4] (setting [7]), 99% (active); in assay [4] (setting [8]), 99% (active); in assay [4] (at 50.0 µM), 99.1% (active). Besides, the growth inhibition in assay [5] (setting [7]) was 99% (active); in assay [5] (setting [8]), 99% (active); in assay [5] (at 50.0 µM) it was 99.2% (active); in assay [6] (setting [7]), 99% (active); in assay [6] (setting [8]) it was 99% (active); in assay [6] (at 50.0 µM) it was 99.5% (active).
In the case of `Cn1c(=S)c2[nH]c(SCc3ccncc3)nc2n(C)c1=O`, the growth inhibition in assay [1] (setting [7]) was -2%; in assay [1] (setting [8]), 7%; in assay [1] (at 50.0 µM) it was 47.2%; in assay [2] (setting [7]), 0%; in assay [2] (setting [8]), -1%; in assay [2] (at 50.0 µM), 59%. The growth inhibition in assay [3] (setting [7]) was -2%; in assay [3] (setting [8]), 53%; in assay [3] (at 50.0 µM), 64%; in assay [4] (setting [7]) it was -3%; in assay [4] (setting [8]), -12%; in assay [4] (at 50.0 µM), 17.8%. Moreover, the growth inhibition in assay [5] (setting [7]) is -9%; in assay [5] (setting [8]), 2%; in assay [5] (at 50.0 µM), 56.4%; in assay [6] (setting [7]), -19%; in assay [6] (setting [8]) it was -6%; in assay [6] (at 50.0 µM) it was 78.1% (active).
In the case of `CCO/N=C1\CCCCC1SS(=O)(=O)O` (stereo not given), the growth inhibition in assay [1] (setting [7]) is -5%; in assay [1] (setting [8]), 11%; in assay [1] (at 50.0 µM), 40.5%; in assay [2] (setting [7]) it was 7%; in assay [2] (setting [8]), 17%; in assay [2] (at 50.0 µM), -14.1%. Moreover, the growth inhibition in assay [3] (setting [7]) was -6%; in assay [3] (setting [8]), 20%; in assay [3] (at 50.0 µM), 31.8%; in assay [4] (setting [7]), 0%; in assay [4] (setting [8]) it was 7%; in assay [4] (at 50.0 µM) it was 15.2%. Also, the growth inhibition was 5% in assay [5] (setting [7]); 22% in assay [5] (setting [8]); 8.2% in assay [5] (at 50.0 µM); -1% in assay [6] (setting [7]); 4% in assay [6] (setting [8]); 31.9% in assay [6] (at 50.0 µM).
Consider `CC(CCC(=O)O)(c1cc(Br)c(O)c(Br)c1)c1cc(Br)c(O)c(Br)c1`, for which the growth inhibition in assay [1] (setting [7]) was 19%; in assay [1] (setting [8]) it was 91% (active); in assay [1] (at 50.0 µM) it was 90.8% (active); in assay [2] (setting [7]), -1%; in assay [2] (setting [8]), 72% (active); in assay [2] (at 50.0 µM), 90% (active). For the same compound, the growth inhibition in assay [3] (setting [7]) is -2%; in assay [3] (setting [8]), 75% (active); in assay [3] (at 50.0 µM) it was 81.5% (active); in assay [4] (setting [7]) it was -16%; in assay [4] (setting [8]), 75% (active); in assay [4] (at 50.0 µM), 92.4% (active). Also, the growth inhibition is -3% in assay [5] (setting [7]); 78% (active) in assay [5] (setting [8]); 88.6% (active) in assay [5] (at 50.0 µM); -14% in assay [6] (setting [7]); 87% (active) in assay [6] (setting [8]); 90.4% (active) in assay [6] (at 50.0 µM).
Regarding `O=C(O)Cc1cccc(O)c1`, the growth inhibition is 0% in assay [1] (setting [7]); -3% in assay [1] (setting [8]); 10.5% in assay [1] (at 50.0 µM); 3% in assay [2] (setting [7]); -1% in assay [2] (setting [8]); 41.9% in assay [2] (at 50.0 µM). In addition, the growth inhibition in assay [3] (setting [7]) was -3%; in assay [3] (setting [8]), -4%; in assay [3] (at 50.0 µM), -1.9%; in assay [4] (setting [7]) it was -8%; in assay [4] (setting [8]) it was 1%; in assay [4] (at 50.0 µM), 35.1%. Also, the growth inhibition in assay [5] (setting [7]) was -1%; in assay [5] (setting [8]), 1%; in assay [5] (at 50.0 µM) it was 5.8%; in assay [6] (setting [7]) it was 0%; in assay [6] (setting [8]), -3%; in assay [6] (at 50.0 µM), -0.1%.

The record behind these values is PubChem BioAssay (NCI).
